Source: PubChem BioAssay (Bradner/Qi Labs at DFCI)
CBX7 inh – CBX7 chromodomain binding inhibitors, primary screen, biochemical, AlphaScreen; AID 1224903, 2016; normalised signal (fraction of DMSO) (test concentration not listed); AlphaScreen His6-CBX7 / biotin-H3K27me3 peptide binding; hits give low values; 66,000 tested, 1.1% active; in the data active = normalised signal below about 0.5
Target sequence (O95931 whole entry, looked up): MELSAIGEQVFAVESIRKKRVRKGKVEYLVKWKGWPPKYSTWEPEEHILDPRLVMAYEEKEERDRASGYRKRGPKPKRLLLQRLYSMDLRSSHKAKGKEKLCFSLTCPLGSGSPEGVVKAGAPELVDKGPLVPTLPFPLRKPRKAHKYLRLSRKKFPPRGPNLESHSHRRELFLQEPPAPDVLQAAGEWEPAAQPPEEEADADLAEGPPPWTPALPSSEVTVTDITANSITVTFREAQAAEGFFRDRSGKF
Large screens that a line does not name were inactive. The entries come from a sample that favours hits as a whole.

CCCCCCCC(=O)N1c2ccc(C)cc2[C@@H]2CN(C)CC[C@@H]21	none
CCOc1ccccc1CN(CCc1ccc2c(c1)OCO2)Cc1ccccc1OC	none
C#CCN1CCC2=C(C1)c1c(OC)cc(C(C)C)cc1OC2(C)C	none
CCOc1ccccc1CN(CCc1ccc2c(c1)OCO2)Cc1ccc(F)c(F)c1	CBX7 inh 0.47
CCOc1ccc(CN(CCc2ccc3c(c2)OCO3)Cc2ccccc2)cc1	none
COc1ccc2[nH]c(C)c(CCNCc3ncc[nH]3)c2c1	CBX7 inh 0.18
Cc1ccc(-n2nc(C)c3c(C)c(CCC(=O)N4CCC5(CC4)OCCO5)c(C)nc32)cc1	none
COc1ccc(F)c(CNCCc2c(C)[nH]c3ccc(OC)cc23)c1	CBX7 inh 0.37
CCOc1cc(CNCCc2c(C)[nH]c3ccc(OC)cc23)ccc1OC	none
CC(C)CCNC(=O)CN1C(=O)CN=C(c2ccccc2Cl)c2cc(Cl)ccc21	none
COc1ccc2[nH]c(C)c(CCNCc3cccc(C(F)(F)F)c3)c2c1	CBX7 inh 0.2
CCCCOc1ccc(C2SCC(=O)Nc3c2c(=O)[nH]n3C2CCCCC2)cc1 (centres undefined)	none
COc1ccc2[nH]c(C)c(CCNCc3ccc(OC(F)(F)F)cc3)c2c1	CBX7 inh 0.42
COc1ccc2[nH]c(C)c(CCNCc3ccc(F)cc3)c2c1	none
COc1cccc(-n2c(/C=C/c3ccccc3Cl)nc3ccccc3c2=O)c1	none
Cc1ccc(NC(=O)CN2C(=O)CN=C(c3ccccc3)c3cc(Br)ccc32)c(C)c1	none
CCCCc1ncc(CNCCc2c(C)[nH]c3ccc(OC)cc23)[nH]1	none
Cc1ccc(NC(=O)CN2C(=O)CN=C(c3ccccc3)c3ccccc32)cc1F	none
COc1ccc2[nH]c(C)c(CCNCc3cccc(F)c3)c2c1	none
COc1ccc2[nH]c(C)c(CCNCc3cccc(OC)c3OC)c2c1	none
COc1cccc(CNCCc2ccc3c(c2)OCO3)c1	none
COc1ccc(OC)c(CNCCc2c(C)[nH]c3ccc(OC)cc23)c1	none
COc1ccc(CNCCc2c(C)[nH]c3ccc(OC)cc23)c(F)c1	none
COc1ccc2[nH]c(C)c(CCNCc3ccc4ccccc4n3)c2c1	none
Cc1ccc(NC(=O)CN2C(=O)C(C)N=C(c3ccccc3)c3ccccc32)cc1Cl (centres undefined)	none
